Source: the supplement of paper PMC6555819

How the values were obtained:
Assay in all cases: PBM binding z-score (relative to random genomic background probes); higher = stronger binding; sequences stand for … in GC…GCGATTGACAGCGTAGAATGAAGG
[1] = system: RARg:RXRa (NR concentration 270 nM, RXRa partner concentration 90 nM)
Method in brief: (§1)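 Probes were double-stranded and carried 34-nt variable regions with direct-repeat seeds, single-nucleotide variants, half-site ablations and random human genomic background sequences, printed on custom Agilent 4×180K protein-binding microarrays. Arrays were incubated 1 h with ligand-free nuclear receptor dimers in PBS pH 7.4, 2% milk, 0.02% Triton X-100, 1 mM DTT, 0.2 mg/mL BSA and 0.4 mg/ml salmon testes DNA. Antibodies against each partner (one per run) detected binding, and scanned fluorescence was regression-normalized. Binding z-scores use the random background probes as reference.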

[2] = system: RARg homodimer (NR concentration 270 nM)
Method in brief: as §1

[3] = system: RXRa DBDmut IVT, anti-RXR (DBD mutation: RXRa K156A/R161A, NR concentration 90 nM)
Method in brief: as §1

[4] = system: RXRa homodimer (NR concentration 180 nM)
Method in brief: as §1

[5] = system: THRa:RXRa (NR concentration 90 nM, RXRa partner concentration 90 nM)
Method in brief: as §1

[6] = system: THRa homodimer (NR concentration 90 nM)
Method in brief: as §1

[7] = system: VDR homodimer (NR concentration 270 nM)
Method in brief: as §1

Row | Sequence | PBM binding z-score [1] | PBM binding z-score [2] | PBM binding z-score [3] | PBM binding z-score [4] | PBM binding z-score [5] | PBM binding z-score [6] | PBM binding z-score [7]
1 | CCTACTCGGCCAAAAAGGTCATTGATGCCGATAA | 4.7 | 4.45 | 1.13 | 4.82 | 3.33 | 1.22 | 2.91
2 | TATCAAAGTTCAAAGGTAACGTAAGTATCCACAC | 6.25 | 6.03 | 4.5 | 7.49 | 3.56 | 0.168 | 4.2
3 | CAAACTAGGTCACAAAAGGTCAAAGTCGAATGAC | 7.42 | 8.02 | 2.52 | 7.78 | 4.76 | 2.22 | 3.98
4 | CAAACTAGGTCAAGAGGTCAAAGTTCGCTTCCCG | 8.33 | 7.43 | 3.49 | 8.33 | 4.67 | 2.78 | 5.53
5 | TACCCTAGGTCATTCAGGGGCCAGTATAGAAAGC | 6.19 | 5.02 | 1.56 | 3.18 | 3.65 | 1.29 | 1.84
6 | CCTTACGGGTTACTCCAGGTTATAGCATCGGAGT | 0.987 | 0.779 | -0.0626 | 1.26 | 4.49 | 0.236 | 0.487
7 | CCTTACGGGTCACGTGGTTATAGCACGACGAGCG | 5.5 | 5.1 | 1.32 | 6.08 | 3.04 | 0.0729 | 0.82
8 | ATTTGTAGGTTACATCCGGGTCATTCAGGCTATG | 4.18 | 2.41 | 1.3 | 3.47 | 3.85 | 3.39 | 4.18
9 | ATATGTAGGTTAAGCGTCATTCAGGTTGGTTCGC | 0.863 | 0.763 | 0.559 | 1.15 | 0.543 | 0.263 | 0.378
10 | CAAACTAGGTCACTAAAGGTCAAAGTCGAATGAC | 7.43 | 7.86 | 2.41 | 7.61 | 5 | 2.19 | 3.72
11 | CGAACTAGGTCACCCAGGACAGTGAATACATTGA | 4.24 | 5.04 | 2.03 | 3.13 | 3.66 | 2.18 | 1.89
12 | CAGCATAGGTCAGGGCCAGTATAGGAGGAACGTT | 3.97 | 4.39 | 0.209 | 3.33 | 1.65 | -0.231 | -0.0525
13 | CCTAGCAGGCCAATCTAGGTCACTCAAGGCTTGA | 1.5 | 1.85 | 0.439 | 0.64 | 4.18 | 1.57 | 0.1
14 | GCTGCTAGGTCAACTGATGGTCATCTAAAGCTCG | 5.46 | 5.43 | 1.87 | 3.25 | 3.09 | 1.12 | 0.187
15 | CCTACTGGGCCAAAGGTGATTGATTCCAATGCTC | 0.547 | 0.234 | -0.2 | 0.624 | 0.0559 | -0.0264 | 0.165
16 | CGTTCAAGGTCAAAGGTCAGTGAAGAGATGACGG | 8.78 | 8.73 | 4.53 | 10.3 | 5.04 | 3.34 | 3.81
17 | TCTAGTTGGTCTAAGGTCACACACTCGAAATGCG | 4.63 | 4.37 | 2.21 | 4.71 | 4.63 | 5.66 | 2.99
18 | CCTACTGGGCCACGAAAGGCCATTGATTCAGTGA | 0.332 | 0.725 | -0.292 | -0.0677 | 1.15 | -0.457 | -0.271
19 | TCTAGTTGGTCACGGAGGGCACACACGACGGGTA | 2.15 | 2.4 | 0.575 | 1.35 | 1.03 | 0.258 | 0.915
20 | TCTCGGAGGACACCAAAGGTCAGAGCTCGACATC | 4.82 | 5.32 | 0.814 | 4.15 | 3.65 | 1.2 | 1.11

Row | Sequence | PBM binding z-score [1] | PBM binding z-score [2] | PBM binding z-score [3] | PBM binding z-score [4] | PBM binding z-score [5] | PBM binding z-score [6] | PBM binding z-score [7]
21 | CGAACTAGGTCAAGGCCAGTGAATCTCCGCACGC | 3.79 | 4.63 | 1.47 | 2.73 | 3.12 | 0.958 | 0.111
22 | CGTCAAAGATCAAGGTAACGTAACAGAAAGCAGC | 0.224 | 0.612 | -0.147 | 0.691 | 1.33 | 0.524 | -0.275
23 | CGAACAAGGTCACCAGGACAGTGAAGAGGTTGGA | 6.81 | 6.95 | 3.8 | 7.03 | 4.15 | 3.1 | 2.83
24 | ACTCGGTGGACAAAGGTCAGAGCTACGCCAGTGA | 4.58 | 4.49 | 0.0487 | 4.44 | 2.45 | -0.204 | 0.332
25 | AGCGAAAGGTCGAGGTGAGTATAGAGAAAGGGAA | 4.32 | 4.24 | 0.946 | 4.46 | 2.89 | 0.747 | 0.467
26 | TCTTGTAGATCAATAGAAGTTAAGAAAGTGCGCT | 0.119 | 0.155 | 1.24 | 0.537 | 0.00398 | -0.786 | 0.102
27 | CACACTAGGTCACAGAGGTCAAAGTCCGTGCGTA | 7.55 | 8.04 | 3.26 | 8.19 | 4.84 | 3.29 | 7.03
28 | CGTCCGAGGTCATAGGAGGTCAGTGAAGACAGAT | 7.12 | 7.76 | 4.48 | 7.49 | 5.37 | 3.58 | 5.17
29 | CGAACGAGGTCATGAGTTGATAGCAAATGCCGAT | 6.18 | 6.02 | 4.6 | 6.87 | 4.26 | 3.07 | 4.41
30 | CAAACTAGTTCAAGAGGTCAAAGTCCGCTTCCCG | 6.53 | 5.81 | 3.18 | 7.43 | 3.77 | 1.92 | 4.98
31 | CCTGCGAGGTCATGGTCAGCTAATCTACAGTATG | 6.42 | 6.15 | 4.26 | 7.05 | 4.34 | 3.39 | 3.95
32 | CGTCCAAGGTCAGCGGGTCAGTGAAAGCGACGTG | 6.32 | 6.61 | 2.67 | 4.98 | 3.74 | 2.34 | 1.76
33 | CATACAGGGTCGGCTAGGCCAGAGTAGGGACGGC | 0.866 | 1.16 | -0.309 | 0.983 | 0.966 | -0.41 | 0.745
34 | ATATGTAGGTTAGGGTCAGTCAGAAAGTAGGGAA | 3.08 | 3.14 | 1.04 | 3.37 | 3.32 | 2.69 | 1.79
35 | TAGCCTAGGTTATGGGCCAGTATACCACGCGAAC | 0.379 | 0.719 | -0.976 | 0.432 | 0.373 | -0.271 | -0.399
36 | CGAACGAGGTCAAAGGACAGTGAAAGGCGACGTA | 6.46 | 6.17 | 4.61 | 6.91 | 3.88 | 1.79 | 3.52
37 | GTTACAGGGTCAAGGCCAGAGTACGCGTATTGAT | 5.65 | 5.24 | 2.91 | 6.16 | 3.62 | 1.53 | 2.86
38 | ATCTCTAGGTTAAGATAGTTCAGTGAATGCAAAT | 1.73 | 1.87 | 0.534 | 1.14 | 1.81 | 0.578 | 0.933
39 | CCTACTGGGCCATTCAGAGGGCATTGATCATATG | 1.43 | 0.891 | -0.189 | 0.134 | 0.0655 | -0.325 | 0.582
40 | CCTACTGGGCCGTTCAGAGGTCATTGATCATATG | 3.7 | 2.47 | 0.516 | 3.46 | 2.86 | 1.42 | 2.97

Row | Sequence | PBM binding z-score [1] | PBM binding z-score [2] | PBM binding z-score [3] | PBM binding z-score [4] | PBM binding z-score [5] | PBM binding z-score [6] | PBM binding z-score [7]
41 | TCTTGTAGATCAACAGGAGGTTAATAAAGATCGA | 0.776 | 0.301 | 0.161 | 1.03 | 0.904 | -0.0853 | -0.179
42 | GGAACGAGGTCATTCGAGTTGATAGCATGGCGAT | 6.09 | 6.21 | 4.87 | 7.11 | 4.76 | 2.26 | 6.31
43 | TCGTGTAGGTTACGGGGGCATTCAGGGATGAAGA | 4.09 | 3.31 | 2.75 | 3.35 | 4.09 | 2.66 | 3.98
44 | ATCGAAAGGTCGACCAGGTGAGTATACACCGTTT | 4.38 | 4.1 | 1.3 | 4.37 | 3.34 | 0.391 | 1.22
45 | AGAATGGGGTTACCAAAGATCAGGGAAACGCTTG | 2.9 | 1.43 | 1.25 | 4.79 | 3.07 | 0.513 | 0.217
46 | TGAATGAGGTTAAATATCAGGGAACGTGGCGTCG | 2.18 | 1.43 | 1.95 | 2.84 | 2.38 | 0.583 | 1.02
47 | CGTCCAAGGTTAAGGTCAGTGAAAGAGACTCGAA | 4.2 | 4.7 | 1.71 | 3.45 | 3.83 | 3.83 | 1.79
48 | TACCCTAGGTCATTGGGCCAGTATAGTACGCATC | 4.13 | 4.3 | 1.87 | 3.19 | 3.08 | 1.37 | 1.77
49 | CGTCTAAGGTCATAGGAGGTCAGTGAAGACAGAT | 7.35 | 7.8 | 4.42 | 7.22 | 5.51 | 4.81 | 4.89
50 | GATACAGGGTCAAGGTCAGAGTACGCGTATTGAT | 6.26 | 6.78 | 2.78 | 6.63 | 4.45 | 3.55 | 4.39
51 | CGAACTAGGTCAAAGGACATTGAAAGGCGACGTA | 4.1 | 4.34 | 1.63 | 3.33 | 2.82 | 0.495 | 0.442
52 | CGTACAAGGTCAAAGGTCAGTGAAGAGATGACGG | 8.95 | 8.28 | 4.22 | 10.5 | 4.71 | 2.58 | 4.13
53 | ATCGAAAGGTCGAAGGTGCGTATACCCACCCGAA | 3.93 | 3.91 | 1.37 | 4.23 | 1.66 | -0.362 | 0.858
54 | AGAATGAGGTCATACGTAGATCAGGGAAGAAAGT | 6.31 | 5.97 | 4.7 | 6.67 | 4.18 | 3.25 | 4.56
55 | CGAACTAGGTCATTGACAGGACAGTGGATAGTAA | 4.35 | 4.34 | 2.35 | 2.59 | 2.76 | 0.809 | 1.22
56 | CGTCAAAGTCCAAGGTAACGTAACAGAAAGCAGC | 0.398 | 1.1 | 1.15 | -0.0038 | 1.31 | 0.878 | 0.231
57 | TCTATTAGTTGATTAGGGCAACCGAAACAGCGGA | 0.66 | 0.733 | 1.18 | 0.678 | 0.697 | 0.563 | 0.736
58 | ATCGAAAGGTCCAAGGTGAGTATACCCACCCGAA | 0.919 | 1.08 | 0.0908 | 0.853 | 1.35 | 0.653 | 0.214
59 | CGAACTACGTCATCCAGGACAGTGAATACATTGA | 0.374 | 0.537 | 0.498 | 0.2 | 1.27 | 1.03 | 0.313
60 | AGAATGAGATTACCAAAGATCAGGGAAACGCTTG | 0.145 | 0.36 | -0.574 | 0.178 | -0.261 | -0.869 | -0.177
